Screens deposited in PubChem BioAssay by National Center for Advancing Translational Sciences (NCATS).
TDP1 cell noCPT – qHTS for Inhibitors of human tyrosyl-DNA phosphodiesterase 1 (TDP1): qHTS in cells in absence of CPT. DT40 Tdp1-/- hTDP1 cells, no CPT, ATP luminescence, 48 h. Potency, µM (doses to about 46.2 µM), actives largely listed as inhibitors. 15% of 420,000 active; further: nearly all actives have a fitted effect of over 55% in size
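Stably hTDP1-transfected Tdp1-null chicken DT40 cells were treated with library compounds minus camptothecin and grown for at least 48 hr at 37 °C, after which cellular ATP was quantified by luminescence.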
RORg inh – ROR gamma (mouse) transcription inhibition; P51450; Drosophila S2 Gal4-RORgamma UAS-luciferase reporter, 20 h; Potency, µM (top dose mostly 53.6 µM), usual class: inhibitors; 5.4% of 310,000 active; further: nearly all actives have a fitted effect of over 60% in size
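Drosophila Schneider cells stably carrying a metallothionein-driven Gal4 DBD–ROR gamma fusion and a UAS-Photinus luciferase reporter were exposed to compound for 1 hr, then induced with copper sulfate (700 uM final) for 20 hr at ambient temperature before luminescence reading.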
TDP1 cell CPT – growth inhibition of DT40 Tdp1-/-;hTDP1 cells with camptothecin (screen for TDP1 inhibitors). chicken DT40 Tdp1-/-;hTDP1 cells + 20 nM CPT, ATP luminescence, 48 h. Potency, µM (highest dose often 46.2 µM), usual class: inhibitors. 12% of 420,000 active. AID 686979; further: nearly all actives have a fitted effect of over 55% in size
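Cell growth measured by CellTiter-Glo luminescence after a minimum 48 h, 37 C compound exposure with 20 nM CPT in Tdp1-knockout DT40 cells stably expressing hTDP1, seeded 400/well; qHTS titration format.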
Gal4-VP16 FLuc – Gal4-VP16 reporter inhibition counter-screen | Drosophila S2 Gal4-VP16 UAS-luciferase, luminescence, 20 h | Potency, µM (top dose mostly 53.6 µM), usual class: inhibitors | 3.5% of 310,000 active | AID 2546;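 further: Gal4-VP16 expression switched on by copper sulfate through the metallothionein promoter; nearly all actives have a fitted effect of over 50% in size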
TDP1 block – TDP1 (human) enzyme inhibition | Q9NUW8 | recombinant TDP1, AlphaScreen DNA substrate cleavage | Potency, µM (doses to about 130 µM), actives largely listed as inhibitors | 0.28% of 350,000 active; further: nearly all actives have a fitted effect of over 40% in size
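Signal: AlphaScreen proximity between streptavidin donor and anti-FITC acceptor beads on intact substrate. Reaction: Tdp1 1 nM, substrate 15 nM final, 5 min RT after 15 min compound preincubation.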
A number is an active result; - = inactive; ? = inconclusive; . = no result shown; [ ] = dose if it differs, or a comment. In the library only some 19% were active in any assay of this set; here they are far more common. The call rests on the fitted dose curve; in most records, active means well fitted curve in the direction sought with a large enough effect; inconclusive means small, poorly fitted or top-dose-only effect, or another doubt; inactive means no such curve, though single readings can be large; an effect the other way counts as inactive or inconclusive.

SMILES	TDP1 cell noCPT	RORg inh	TDP1 cell CPT	Gal4-VP16 FLuc	TDP1 block
Cn1c(=NC(=O)CS(=O)(=O)c2ccccc2)sc2cc([N+](=O)[O-])ccc21	?	.	-	.	-
Cc1ccc(C2Nc3cccc4cccc(c34)N2)s1	18.4µM	-	?	-	-
CC(c1ccccc1)N(C)CC(=O)NC(=O)NCCC1=CCCCC1 (configuration not stated)	?	.	?	.	-
COc1ccc(C2=Nn3c(nnc3-c3ccc(OC)c(OC)c3)SC2)cc1	.	-	.	-	-
COc1ccccc1CNC(=O)COC(=O)c1cccnc1SCC(=O)NCc1ccccc1OC	?	-	?	-	-
CCC(CC)c1nnc(NC(=O)c2cc(C(=O)OC)cc([N+](=O)[O-])c2)s1	-	7.1µM	-	?	-
CCc1ccc(NC(=O)CN(CC(=O)Nc2ccc(CC)cc2)CC(C)O)cc1 (configuration not stated)	?	-	?	-	.
CCOC(=O)c1ccc(NC(=O)c2nc[nH]c2C(=O)NC)cc1	-	10µM	-	-	-
Cc1cccc(NC(=O)C2Cc3ccccc3CN2C(=O)OCc2ccccc2)c1C (configuration not stated)	?	-[10 µM]	?	-	-
O=C(CN1C(=O)c2cccnc2Oc2ccc(Cl)cc21)NC1CCCC1	15µM	-	-	-	-
